Out of some 5,500 compounds screened, about 2,000 (36%) were called active. Not shown: some 18% with an inconclusive outcome. No stated cut-off is given here; in the data, active means normalized growth mostly below about 0.91 (no sharp cut-off); inconclusive means no clear call, values can overlap the other calls; inactive means mostly above about 0.92. Some of the results follow.
Assay: chemical genetic growth profiling, strain panel (AID 1159580);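 further: tested at 20 µM; growth read once vehicle control cultures reached saturation at 30 °C; 1 = growth at the plate median or of vehicle wells; lower values mean less growth of the strain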
Details: growth OD

Measured: normalized growth

Cc1cc(O)c(C)c(O)c1C(=O)O
inactive: S. cerevisiae deletion strains, locus YJR066W, strain TOR1, active compounds read low 0.948 | S. cerevisiae deletion strains, locus YKL009W, strain mrt4, active compounds read low 1.01 | S. cerevisiae deletion strains, locus YKL068W, active compounds read low 0.982 | S. cerevisiae deletion strains, locus YKL085W, strain MDH1 (second series), active compounds read low 0.997 | S. cerevisiae deletion strains, locus YKL085W, strain MDH1, active compounds read low 0.997 | S. cerevisiae deletion strains, locus YKL160W, strain elf1, active compounds read low 1.02 | S. cerevisiae deletion strains, locus YKR001C, strain vps1, active compounds read low 0.971 | S. cerevisiae deletion strains, locus YKR026C, strain gcn3, active compounds read low 0.983 | S. cerevisiae deletion strains, locus YKR091W, strain srl3, active compounds read low 0.99 | S. cerevisiae deletion strains, locus YLL001W, strain dnm1, active compounds read low 1.01 | S. cerevisiae deletion strains, locus YLL026W, active compounds read low 1 | S. cerevisiae deletion strains, locus YLL041C, strain sdh2, active compounds read low 0.999 | S. cerevisiae deletion strains, locus YLR027C, strain aat2, active compounds read low 0.983 | S. cerevisiae deletion strains, locus YLR039C, strain RIC1, active compounds read low 0.982 | S. cerevisiae deletion strains, locus YLR058C, strain SHM2, active compounds read low 1.01 | S. cerevisiae deletion strains, locus YLR102C, strain apc9, active compounds read low 0.987 | S. cerevisiae deletion strains, locus YLR113W, strain HOG1, active compounds read low 0.99 | S. cerevisiae deletion strains, locus YLR221C, strain rsa3, active compounds read low 0.991 | S. cerevisiae deletion strains, locus YLR258W, strain gsy2, active compounds read low 0.994 | S. cerevisiae deletion strains, locus YLR262C, strain YPT6 (second series), active compounds read low 0.944 | S. cerevisiae deletion strains, locus YLR262C, strain YPT6, active compounds read low 0.972 | S. cerevisiae deletion strains, locus YLR268W, strain sec22, active compounds read low 1.01 | S. cerevisiae deletion strains, locus YLR320W, strain mms22, active compounds read low 0.983 | S. cerevisiae deletion strains, locus YLR342W, strain FKS1 (second series), active compounds read low 0.972 | S. cerevisiae deletion strains, locus YLR342W, strain FKS1, active compounds read low 0.977 | S. cerevisiae deletion strains, locus YLR357W, strain rsc2, active compounds read low 0.956 | S. cerevisiae deletion strains, locus YLR370C, strain arc18, active compounds read low 0.988 | S. cerevisiae deletion strains, locus YLR371W, strain rom2, active compounds read low 1 | S. cerevisiae deletion strains, locus YLR384C, strain iki3, active compounds read low 0.998 | S. cerevisiae deletion strains, locus YLR418C, strain cdc73, active compounds read low 0.943 | S. cerevisiae deletion strains, locus YML016C, strain PPZ1, active compounds read low 0.924 | S. cerevisiae deletion strains, locus YML032C, strain rad52, active compounds read low 1.03 | S. cerevisiae deletion strains, locus YML120C, strain ndi1, active compounds read low 0.975 | S. cerevisiae deletion strains, locus YML124C, strain tub3, active compounds read low 0.989 | S. cerevisiae deletion strains, locus YMR058W, strain fet3, active compounds read low 0.974 | S. cerevisiae deletion strains, locus YMR078C, strain ctf18, active compounds read low 0.984 | S. cerevisiae deletion strains, locus YMR125W, strain sto1, active compounds read low 0.982 | S. cerevisiae deletion strains, locus YMR129W, active compounds read low 0.996 | S. cerevisiae deletion strains, locus YMR205C, strain PFK2, active compounds read low 0.977 | S. cerevisiae deletion strains, locus YMR223W, strain ubp8, active compounds read low 0.988 | S. cerevisiae deletion strains, locus YMR231W, strain pep5, active compounds read low 0.985 | S. cerevisiae deletion strains, locus YMR263W, strain SAP30, active compounds read low 1.02 | S. cerevisiae deletion strains, locus YMR307W, strain GAS1, active compounds read low 1.01 | S. cerevisiae deletion strains, locus YNL067W, strain RPL9B, active compounds read low 0.979 | S. cerevisiae deletion strains, locus YNL071W, strain lat1, active compounds read low 0.994 | S. cerevisiae deletion strains, locus YNL153C, strain GIM3, active compounds read low 0.988 | S. cerevisiae deletion strains, locus YNL183C, strain NPR1, active compounds read low 0.972 | S. cerevisiae deletion strains, locus YNL209W, strain ssb2, active compounds read low 0.986 | S. cerevisiae deletion strains, locus YNL233W, strain BNI4, active compounds read low 0.998 | S. cerevisiae deletion strains, locus YNL248C, strain rpa49, active compounds read low 0.996 | S. cerevisiae deletion strains, locus YNL250W, strain rad50, active compounds read low 0.946 | S. cerevisiae deletion strains, locus YNL271C, strain bni1, active compounds read low 0.969 | S. cerevisiae deletion strains, locus YNL298W, strain CLA4, active compounds read low 0.98 | S. cerevisiae deletion strains, locus YNL307C, strain MCK1, active compounds read low 0.98 | S. cerevisiae deletion strains, locus YNL322C, strain KRE1 (second series), active compounds read low 0.965 | S. cerevisiae deletion strains, locus YNL322C, strain KRE1, active compounds read low 1 | S. cerevisiae deletion strains, locus YNR049C, strain mso1, active compounds read low 0.983 | S. cerevisiae deletion strains, locus YNR052C, strain pop2, active compounds read low 0.966 | S. cerevisiae deletion strains, locus YOL012C, strain htz1 0.903 | S. cerevisiae deletion strains, locus YOL147C, strain pex11, active compounds read low 1.01 | S. cerevisiae deletion strains, locus YOR001W, strain rrp6, active compounds read low 1 | S. cerevisiae deletion strains, locus YOR061W, strain CKA2, active compounds read low 1.01 | S. cerevisiae deletion strains, locus YOR069W, strain VPS5, active compounds read low 0.99 | S. cerevisiae deletion strains, locus YOR070C, strain gyp1, active compounds read low 0.989 | S. cerevisiae deletion strains, locus YOR080W, strain dia2, active compounds read low 0.974 | S. cerevisiae deletion strains, locus YOR083W, strain WHI5, active compounds read low 1.03 | S. cerevisiae deletion strains, locus YOR106W, strain vam3, active compounds read low 0.972 | S. cerevisiae deletion strains, locus YOR136W, strain idh2, active compounds read low 0.986 | S. cerevisiae deletion strains, locus YOR144C, strain elg1, active compounds read low 0.986 | S. cerevisiae deletion strains, locus YOR184W, strain ser1, active compounds read low 1.05 | S. cerevisiae deletion strains, locus YOR231W, strain MKK1, active compounds read low 1.03 | S. cerevisiae deletion strains, locus YOR265W, strain rbl2, active compounds read low 1 | S. cerevisiae deletion strains, locus YOR270C, strain vph1, active compounds read low 0.802 | S. cerevisiae deletion strains, locus YOR290C, strain snf2, active compounds read low 0.956 | S. cerevisiae deletion strains, locus YOR316C, strain cot1, active compounds read low 0.977 | S. cerevisiae deletion strains, locus YPL051W, strain arl3, active compounds read low 1.02 | S. cerevisiae deletion strains, locus YPL055C, strain LGE1, active compounds read low 1.01 | S. cerevisiae deletion strains, locus YPL078C, strain atp4, active compounds read low 1 | S. cerevisiae deletion strains, locus YPL106C, strain sse1, active compounds read low 0.926 | S. cerevisiae deletion strains, locus YPL240C, strain hsp82, active compounds read low 1 | S. cerevisiae deletion strains, locus YPL256C, strain CLN2, active compounds read low 1.03 | S. cerevisiae deletion strains, locus YPR119W, strain clb2, active compounds read low 0.997 | S. cerevisiae deletion strains, locus YPR141C, strain kar3, active compounds read low 0.973 | S. cerevisiae deletion strains, locus YPR163C, strain tif3, active compounds read low 0.969 | S. cerevisiae deletion strains, locus YPR167C, strain met16, active compounds read low 0.972 | S. cerevisiae deletion strains, strain wtn01, active compounds read low 1.01 | S. cerevisiae strains, strain wild type, active compounds read low 1

Reference: PubChem BioAssay AID1159580 (chemical genetic matrix, 2015)
